{
  "source": "PubChem BioAssay",
  "key": {"[1]": {"experiment": "antimalarial activity against Dd2 strain (AID 2302;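 active means growth inhibition above 50% at the single 2 µM test dose, taken to imply half-maximal potency below 2 µM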;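 further: 0% = DMSO untreated growth and 100% = chloroquine plus artemisinin killed control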)", "conditions": "P. falciparum Dd2 in RBCs, LDH growth readout, 72 h; at 2 µM; active compounds read high"}, "[2]": {"experiment": "HepG2 cytotoxicity, primary screen, cytotoxicity control for P. falciparum antimalarial project, cell-based, ATP luminescence (AID 2303;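 active means inhibition above 50%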;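 further: 0% = DMSO wells and 100% = digitonin-killed cells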)", "conditions": "HepG2 viability, 24-48 h, at 10 µM, active compounds read high"}, "[3]": {"target": "L-lactate dehydrogenase (Plasmodium falciparum (isolate CDC / Honduras)) (UniProt Q27743)", "sequence (Q27743 whole entry, looked up)": "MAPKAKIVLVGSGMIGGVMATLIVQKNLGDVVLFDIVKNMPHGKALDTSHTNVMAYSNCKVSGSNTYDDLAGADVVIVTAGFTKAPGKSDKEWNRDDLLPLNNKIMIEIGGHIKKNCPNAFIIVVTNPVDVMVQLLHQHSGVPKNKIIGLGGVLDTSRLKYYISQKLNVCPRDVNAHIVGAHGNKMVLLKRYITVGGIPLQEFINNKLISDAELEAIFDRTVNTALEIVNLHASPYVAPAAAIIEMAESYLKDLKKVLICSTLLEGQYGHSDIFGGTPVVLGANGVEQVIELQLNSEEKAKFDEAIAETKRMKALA", "experiment": "PfLDH activity inhibition – cell lysate, 3D7 strain, counter-screen for P. falciparum growth inhibition project (AID 2304);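 further: 0% = vehicle and 100% = reference inhibitor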", "conditions": "P. falciparum 3D7 crude extract, LDH APAD/NBT absorbance; at 2 µM; active compounds read high"}, "[4]": {"experiment": "inhibition of 3D7 malaria parasite growth – strain 3D7 (AID 2306);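 further: 0% = DMSO wells and 100% = chloroquine plus artemisinin control wells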", "conditions": "P. falciparum 3D7 erythrocytic growth, LDH absorbance, 72 h; at 2 µM; active compounds read high"}},
  "note": "A number with no mark means an inactive call. Calls of active or inactive are those of the source. Unless noted, how the calls were made is not given here.",
  "data": [
    {"smiles": "O=C(Nc1cccc(-c2nn3ccccc3c2-c2ccnc(Nc3ccc(-c4cc[nH]n4)cc3)n2)c1)c1c(F)cccc1F", "values": [
      {"measurement": "growth inhibition", "setting": "[1]", "result": "98% (active)"},
      {"measurement": "inhibition", "setting": "[2]", "result": "68% (active)"},
      {"measurement": "inhibition", "setting": "[3]", "result": 5, "unit": "%"},
      {"measurement": "growth inhibition", "setting": "[4]", "result": "98% (active)"}
    ]},
    {"smiles": "COc1ccc(Nc2nc(NN=Cc3cc(Cl)ccc3O)nc(Nc3ccccc3)n2)cc1", "values": [
      {"measurement": "growth inhibition", "setting": "[1]", "result": 10, "unit": "%"},
      {"measurement": "inhibition", "setting": "[2]", "result": "55% (active)"},
      {"measurement": "inhibition", "setting": "[3]", "result": 0, "unit": "%"},
      {"measurement": "growth inhibition", "setting": "[4]", "result": "100% (active)"}
    ]},
    {"smiles": "Oc1ccc(-c2nc(-c3ccc4oc5ccc(-c6[nH]c(-c7ccc(O)cc7)nc6-c6ccccc6)cc5c4c3)c(-c3ccccc3)[nH]2)cc1", "values": [
      {"measurement": "growth inhibition", "setting": "[1]", "result": "71% (active)"},
      {"measurement": "inhibition", "setting": "[2]", "result": -2, "unit": "%"},
      {"measurement": "inhibition", "setting": "[3]", "result": 3, "unit": "%"},
      {"measurement": "growth inhibition", "setting": "[4]", "result": "84% (active)"}
    ]},
    {"smiles": "CC[C@@H]([C@@H](CC(C)C)C(=O)N[C@@H](CCCCNC(=O)OCc1ccccc1)C(=O)Nc1ccccn1)N(O)C=O", "values": [
      {"measurement": "growth inhibition", "setting": "[1]", "result": "99% (active)"},
      {"measurement": "inhibition", "setting": "[2]", "result": -7, "unit": "%"},
      {"measurement": "inhibition", "setting": "[3]", "result": -8, "unit": "%"},
      {"measurement": "growth inhibition", "setting": "[4]", "result": "98% (active)"}
    ]},
    {"smiles": "Nc1c2c(nc3ccccc13)C(=Cc1ccc(O)cc1)CCC2", "values": [
      {"measurement": "growth inhibition", "setting": "[1]", "result": 6, "unit": "%"},
      {"measurement": "inhibition", "setting": "[2]", "result": 9, "unit": "%"},
      {"measurement": "inhibition", "setting": "[3]", "result": 5, "unit": "%"},
      {"measurement": "growth inhibition", "setting": "[4]", "result": "99% (active)"}
    ]},
    {"smiles": "c1cc2nc(CCCCCc3nc4ccc(C5=N[C@@H]6CCCC[C@@H]6N5)cc4[nH]3)[nH]c2cc1C1=N[C@@H]2CCCC[C@@H]2N1", "values": [
      {"measurement": "growth inhibition", "setting": "[1]", "result": "98% (active)"},
      {"measurement": "inhibition", "setting": "[2]", "result": 8, "unit": "%"},
      {"measurement": "inhibition", "setting": "[3]", "result": 1, "unit": "%"},
      {"measurement": "growth inhibition", "setting": "[4]", "result": "96% (active)"}
    ]},
    {"smiles": "CCC[C@@H](C(=O)NCCc1cccc(OC)c1)N1C(=O)c2c(ccc(OC)c2OC)C1C(=O)Nc1c(C)cccc1C", "note": "(some centres undefined)", "values": [
      {"measurement": "growth inhibition", "setting": "[1]", "result": 32, "unit": "%"},
      {"measurement": "inhibition", "setting": "[2]", "result": 6, "unit": "%"},
      {"measurement": "inhibition", "setting": "[3]", "result": 3, "unit": "%"},
      {"measurement": "growth inhibition", "setting": "[4]", "result": "94% (active)"}
    ]},
    {"smiles": "ON=C1CCc2cc(-c3cc(-c4ccc(OC5CCNCC5)cc4)oc3-c3ccncc3)ccc21", "values": [
      {"measurement": "growth inhibition", "setting": "[1]", "result": "99% (active)"},
      {"measurement": "inhibition", "setting": "[2]", "result": 34, "unit": "%"},
      {"measurement": "inhibition", "setting": "[3]", "result": 3, "unit": "%"},
      {"measurement": "growth inhibition", "setting": "[4]", "result": "101% (active)"}
    ]},
    {"smiles": "N=C(N)c1ccc(C=Cc2ccc(C(=N)N)cc2O)cc1", "values": [
      {"measurement": "growth inhibition", "setting": "[1]", "result": "80% (active)"},
      {"measurement": "inhibition", "setting": "[2]", "result": 10, "unit": "%"},
      {"measurement": "inhibition", "setting": "[3]", "result": 4, "unit": "%"},
      {"measurement": "growth inhibition", "setting": "[4]", "result": "92% (active)"}
    ]},
    {"smiles": "CCn1c(C=Cc2cc(Br)ccc2O)nc2ccccc2c1=O", "values": [
      {"measurement": "growth inhibition", "setting": "[1]", "result": "95% (active)"},
      {"measurement": "inhibition", "setting": "[2]", "result": 6, "unit": "%"},
      {"measurement": "inhibition", "setting": "[3]", "result": -5, "unit": "%"},
      {"measurement": "growth inhibition", "setting": "[4]", "result": "95% (active)"}
    ]},
    {"smiles": "ON=C1CCc2cc(-c3nc(-c4cccc(OCCNCc5ccc(F)cc5)c4)[nH]c3-c3ccncc3)ccc21", "values": [
      {"measurement": "growth inhibition", "setting": "[1]", "result": "69% (active)"},
      {"measurement": "inhibition", "setting": "[2]", "result": "76% (active)"},
      {"measurement": "inhibition", "setting": "[3]", "result": -3, "unit": "%"},
      {"measurement": "growth inhibition", "setting": "[4]", "result": "89% (active)"}
    ]},
    {"smiles": "C=CC[C@H](C[C@H](O)[C@H](Cc1ccccc1)NC(=O)c1ccc(-n2cccn2)cc1)C(=O)NC1CCCCC1", "values": [
      {"measurement": "growth inhibition", "setting": "[1]", "result": 0, "unit": "%"},
      {"measurement": "inhibition", "setting": "[2]", "result": 1, "unit": "%"},
      {"measurement": "inhibition", "setting": "[3]", "result": 1, "unit": "%"},
      {"measurement": "growth inhibition", "setting": "[4]", "result": "96% (active)"}
    ]},
    {"smiles": "COc1ccc2nc(/N=C(/N)NC(=O)Nc3ccccc3)nc(C)c2c1", "values": [
      {"measurement": "growth inhibition", "setting": "[1]", "result": 15, "unit": "%"},
      {"measurement": "inhibition", "setting": "[2]", "result": 3, "unit": "%"},
      {"measurement": "inhibition", "setting": "[3]", "result": -1, "unit": "%"},
      {"measurement": "growth inhibition", "setting": "[4]", "result": "90% (active)"}
    ]},
    {"smiles": "Oc1c(C=Nn2cnnc2)sc2ccccc12", "values": [
      {"measurement": "growth inhibition", "setting": "[1]", "result": "68% (active)"},
      {"measurement": "inhibition", "setting": "[2]", "result": -4, "unit": "%"},
      {"measurement": "inhibition", "setting": "[3]", "result": 0, "unit": "%"},
      {"measurement": "growth inhibition", "setting": "[4]", "result": "93% (active)"}
    ]},
    {"smiles": "Oc1ccc(C=NNC(=S)Nc2cccc3ccccc23)c(O)c1", "values": [
      {"measurement": "growth inhibition", "setting": "[1]", "result": "72% (active)"},
      {"measurement": "inhibition", "setting": "[2]", "result": 8, "unit": "%"},
      {"measurement": "inhibition", "setting": "[3]", "result": -4, "unit": "%"},
      {"measurement": "growth inhibition", "setting": "[4]", "result": "89% (active)"}
    ]},
    {"smiles": "COc1cc(C=C(C2=NC(=O)CS2)c2nc3cccnc3n2C)ccc1O", "values": [
      {"measurement": "growth inhibition", "setting": "[1]", "result": 48, "unit": "%"},
      {"measurement": "inhibition", "setting": "[2]", "result": 7, "unit": "%"},
      {"measurement": "inhibition", "setting": "[3]", "result": -7, "unit": "%"},
      {"measurement": "growth inhibition", "setting": "[4]", "result": "89% (active)"}
    ]}
  ]
}
